Experimental data taken from PubChem BioAssay (NCATS).
Records with an inconclusive call do not appear. Calls of active or inactive are those of the source. Unless noted, calls come from the whole dose curve; as a rule, active = well fitted curve in either direction with a large enough effect (not every such curve was filed as active); inconclusive = small, poorly fitted or top-dose-only effect, or another doubt; inactive = flat fitted curve, though single readings scatter.

Tests used:
[1] = AP1 Signaling Pathway (AID 357);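 note: ME-180 reporter cells stimulated with EGF at its EC50 level; % is set by controls: 0 for no effect and ±100 for the full control effect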
Method in brief: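 A ratiometric CCF4 readout (405 nm excitation; 460 and 530 nm emission) quantified AP-1-driven beta-lactamase in ME-180 cells after 5 h with compound and EC50 EGF; AC50 values were derived for activators and inhibitors.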

[2] = molecular target: Cytochrome P450 1A2 (Homo sapiens) (UniProt P05177); test: p450-cyp1a2 (AID 410; calls by dose curve; note: potency is the fitted concentration of half-maximal effect;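 for activity change, negative = inhibition: -100% = full effect of reference inhibitor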)
Method in brief: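 O-Demethylation of luciferin 6' methyl ether by human CYP1A2 is monitored as luciferase luminescence. Substrate sits at Km (100uM); enzyme is 20nM. Values are scaled to 57 uM furafylline as maximal inhibition.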

[3] = NFAT Signaling Pathway (AID 444); settings: Jurkat NFAT-bla M1, carbachol, beta-lactamase ratio, 5 h; at 17.2 µM (top of the series) unless noted;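 note: carbachol stimulus at about its EC50 of 1 µM final; % is set by controls: 0 for no effect and ±100 for the full control effect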
Method in brief: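 Jurkat cells carrying an NFAT-driven β-lactamase reporter and co-transfected muscarinic M1 receptor were treated with compound plus carbachol (1 uM final, an EC50 level) for 5 h at 37 °C. CCF4 loading followed for 1 h at RT; 460/530 nm ratio gave %activity.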

[4] = Stat Signaling Pathway (AID 446);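 note: ME-180 cervical cancer cells given 40 pM IL-6 alongside compound; SIE-controlled beta-lactamase reporter measured as 460/530 nm FRET emission ratio; % is set by controls: 0 for no effect and ±100 for the full control effect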
Method in brief: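 Overnight-plated ME-180 cells bearing a STAT Inducible Element beta-lactamase reporter; 5 h co-exposure to compound and 40 pM IL-6; values normalized to 300 pM IL-6 and 125 nM JAK inhibitor controls.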

[5] = molecular target: Mitogen-activated protein kinase 10 (Mus musculus) (UniProt Q61831); test: JNK3 AlphaScreen Assay (AID 530);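 note: kinase came from lysate of stimulated human HepG2 cells; signal reports phosphorylation of biotinylated GST-cJun 1-79 at Ser73 with 10 µM ATP; % is set by controls: 0 for no effect and ±100 for the full control effect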
Method in brief: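 Phosphorylation of biotinylated GST-cJun(1-79) at Ser73 is measured by AlphaScreen proximity luminescence. Enzyme is JNK3 in HepG2 lysates activated with interleukin-1beta and tumor necrosis factor alpha; ATP is 10 uM final.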

[6] = molecular target: 3',5'-cyclic-AMP phosphodiesterase 4B (Homo sapiens) (UniProt Q07343); test: qHTS Assay for Inhibitors of PDE-IV (AID 607; active = well fitted activation curve with a large enough effect in the main read-out, with a control signal flat, not every such curve was filed as active; note: % of control where 0% means no effect)
Method in brief: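 Live HEK293 cells with a modified cyclic nucleotide-gated (CNG) channel report intracellular cAMP via membrane-potential dye fluorescence (ex 535/em 590 nm). Endogenous PDE-IV was targeted. Compounds were tested at up to 22.9 uM final; RO 20-1724 100 uM served as control.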

[7] = qHTS Assay for Lipid Storage Modulators (AID 1519; calls by dose curve); settings: Drosophila S3 cells, BODIPY lipid droplet/cell ratio, laser cytometry, cells loaded with oleic acid
Method in brief: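 Cells seeded at 5,000 per well were treated with compounds over a concentration series and loaded with oleic acid (400 uM, as added). Lipid droplet fluorescence (488 nm excitation, 500-530 nm channel) was read by laser-scanning cytometry and normalized to 20 uM Triacsin C.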

[8] = molecular target: Ubiquitin carboxyl-terminal hydrolase 1 (Homo sapiens) (UniProt O94782); test: Inhibitors of USP1/UAF1: Pilot qHTS (AID 504865; active = well fitted inhibition curve with a large enough effect;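 note: rhodamine fluorescence freed from ubiquitin-rhodamine substrate followed over time; top concentration of the series differs between compounds; % is set by controls: 0 for no effect and ±100 for the full control effect; nearly all actives have a fitted effect of over 35% in size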)
Method in brief: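 USP1/UAF1 complex at 1 nM preincubated 15 min at room temperature with compound, then Ub-Rho substrate added at 150 nM final. Fluorescence (480/540 nm) read kinetically in 50 mM HEPES pH 7.8, 0.5 mM EDTA, 1 mM TCEP, 0.1 mg/ml BSA, 0.01% Tween-20.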

[9] = molecular target: Luciferin 4-monooxygenase (Photinus pyralis) (UniProt P08659); test: Biochemical firefly luciferase enzyme assay for NPC (AID 624030; active = well fitted inhibition curve with a large enough effect;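 note: purified P. pyralis luciferase at 10 nM with luciferin and ATP substrate; 0% = DMSO and -100% = full luciferase inhibition by PTC124 control; nearly all actives have a fitted effect of over 70% in size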)
Method in brief: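 Counter-screen for direct inhibition of the luciferase enzyme by approved-drug library compounds, run at 10 nM enzyme in 50 mM Tris acetate (final). Luminescence was read within 5 min of enzyme-buffer addition and normalized to PTC124 versus DMSO (0%).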

[10] = qHTS profiling for inhibitors of Plasmodium falciparum proliferation (AID 504749; active = well fitted inhibition curve with a large enough effect; note: potency is the fitted concentration of half-maximal effect;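 for activity, negative = inhibition: 0% = DMSO vehicle and full inhibition = artemisinin control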; for all read-outs here: nearly all actives have a fitted effect of over 60% in size); settings: P. falciparum in erythrocytes, SYBR Green DNA, 72 h; for activity, negative = inhibition: at 12.8 µM (top of the series)
Method in brief: (§1)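 Quantitative HTS: compounds pinned into medium, infected erythrocytes added (0.3% parasitemia, 2.5% hematocrit), 72 h culture at 37 C under 5% CO2. Saponin/Triton lysis with SYBR Green I, overnight RT, then fluorescence read.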

C2A = test: as above; settings: P. falciparum in erythrocytes, SYBR Green DNA, 72 h; series mostly up to 12.8 µM
Method in brief: as §1

CP217 = test: as above; settings: P. falciparum in erythrocytes, SYBR Green DNA, 72 h; series mostly up to 12.8 µM
Method in brief: as §1

CP238 = test: as above; settings: P. falciparum in erythrocytes, SYBR Green DNA, 72 h; series mostly up to 12.8 µM
Method in brief: as §1

CP250 = test: as above; settings: P. falciparum in erythrocytes, SYBR Green DNA, 72 h; series mostly up to 12.8 µM
Method in brief: as §1

CP256 = test: as above; settings: P. falciparum in erythrocytes, SYBR Green DNA, 72 h; series mostly up to 12.8 µM
Method in brief: as §1

FAB9 = test: as above; settings: P. falciparum in erythrocytes, SYBR Green DNA, 72 h; series mostly up to 12.8 µM
Method in brief: as §1

JCK = test: as above; settings: P. falciparum in erythrocytes, SYBR Green DNA, 72 h; series mostly up to 12.8 µM
Method in brief: as §1

SC27B = test: as above; settings: P. falciparum in erythrocytes, SYBR Green DNA, 72 h; series mostly up to 12.8 µM
Method in brief: as §1

[11] = molecular target: Glucocorticoid receptor (Homo sapiens) (UniProt P04150); test: GR-GFP Redistribution (AID 450;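 active = compounds whose dose series gives a full or clear partial fitted curve of increased nuclear translocation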; note: potency is the fitted concentration of half-maximal effect); settings: U2OS GR-GFP nuclear translocation, laser cytometry, 2 h
[12] = molecular target: Glucocorticoid receptor (Homo sapiens) (UniProt P04150); test: GR-EFC Redistribution (AID 451; calls by dose curve; note: potency is the fitted concentration of half-maximal effect); settings: CHO-K1 GR-EFC translocation, beta-gal luminescence, 2 h
Method in brief: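 CHO-K1 cells stably expressing nuclear-localized β-gal enzyme acceptor and GR fused C-terminally to the enzyme donor fragment; ligand-driven nuclear translocation restores β-gal by complementation. Compounds titrated up to 46 uM final, 2 h at 37 °C; luminescence read.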

[13] = measured here: cell count channel max response
[14] = measured here: lipid channel max response

Chain of Ubiquitin carboxyl-terminal hydrolase 1 (Homo sapiens) (O94782 whole entry, looked up): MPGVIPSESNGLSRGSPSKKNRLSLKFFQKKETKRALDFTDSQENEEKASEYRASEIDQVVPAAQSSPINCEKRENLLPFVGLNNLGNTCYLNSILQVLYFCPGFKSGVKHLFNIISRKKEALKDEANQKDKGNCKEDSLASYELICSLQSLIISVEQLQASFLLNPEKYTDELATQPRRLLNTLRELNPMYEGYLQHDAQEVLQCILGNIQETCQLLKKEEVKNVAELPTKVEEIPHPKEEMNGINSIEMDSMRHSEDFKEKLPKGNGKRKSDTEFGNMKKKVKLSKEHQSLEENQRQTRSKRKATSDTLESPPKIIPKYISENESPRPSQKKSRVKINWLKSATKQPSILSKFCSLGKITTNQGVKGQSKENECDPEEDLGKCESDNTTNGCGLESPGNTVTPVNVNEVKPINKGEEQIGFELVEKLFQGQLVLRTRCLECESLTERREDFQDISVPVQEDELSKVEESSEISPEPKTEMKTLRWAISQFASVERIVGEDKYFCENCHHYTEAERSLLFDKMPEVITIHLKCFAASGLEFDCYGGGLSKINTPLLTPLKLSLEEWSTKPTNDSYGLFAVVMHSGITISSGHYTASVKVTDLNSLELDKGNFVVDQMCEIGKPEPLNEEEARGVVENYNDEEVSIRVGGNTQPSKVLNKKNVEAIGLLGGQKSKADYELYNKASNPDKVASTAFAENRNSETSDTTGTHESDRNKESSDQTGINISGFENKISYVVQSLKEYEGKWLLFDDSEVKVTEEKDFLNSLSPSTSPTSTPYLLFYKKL
Chain of 3',5'-cyclic-AMP phosphodiesterase 4B (Homo sapiens) (Q07343 whole entry, looked up): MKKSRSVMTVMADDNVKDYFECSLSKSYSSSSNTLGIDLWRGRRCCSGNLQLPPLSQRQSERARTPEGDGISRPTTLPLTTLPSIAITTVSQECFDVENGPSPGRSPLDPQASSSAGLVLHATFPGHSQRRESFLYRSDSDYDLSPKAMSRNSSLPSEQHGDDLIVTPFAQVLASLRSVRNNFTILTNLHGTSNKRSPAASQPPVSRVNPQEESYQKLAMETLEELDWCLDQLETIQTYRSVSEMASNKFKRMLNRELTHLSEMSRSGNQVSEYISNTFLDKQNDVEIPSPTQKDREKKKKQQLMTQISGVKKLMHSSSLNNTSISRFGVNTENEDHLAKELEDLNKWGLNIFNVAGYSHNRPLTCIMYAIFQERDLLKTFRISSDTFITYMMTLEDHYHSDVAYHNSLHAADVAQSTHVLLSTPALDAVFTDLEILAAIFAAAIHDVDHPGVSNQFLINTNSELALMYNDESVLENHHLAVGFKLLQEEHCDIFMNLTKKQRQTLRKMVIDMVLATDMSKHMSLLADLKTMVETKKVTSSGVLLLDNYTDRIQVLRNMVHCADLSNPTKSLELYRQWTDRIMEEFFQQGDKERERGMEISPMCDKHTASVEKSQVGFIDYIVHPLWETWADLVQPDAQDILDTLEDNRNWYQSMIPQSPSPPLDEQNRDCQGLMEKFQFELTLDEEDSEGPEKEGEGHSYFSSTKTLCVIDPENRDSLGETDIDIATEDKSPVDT
Chain of Cytochrome P450 1A2 (Homo sapiens) (P05177 whole entry, looked up): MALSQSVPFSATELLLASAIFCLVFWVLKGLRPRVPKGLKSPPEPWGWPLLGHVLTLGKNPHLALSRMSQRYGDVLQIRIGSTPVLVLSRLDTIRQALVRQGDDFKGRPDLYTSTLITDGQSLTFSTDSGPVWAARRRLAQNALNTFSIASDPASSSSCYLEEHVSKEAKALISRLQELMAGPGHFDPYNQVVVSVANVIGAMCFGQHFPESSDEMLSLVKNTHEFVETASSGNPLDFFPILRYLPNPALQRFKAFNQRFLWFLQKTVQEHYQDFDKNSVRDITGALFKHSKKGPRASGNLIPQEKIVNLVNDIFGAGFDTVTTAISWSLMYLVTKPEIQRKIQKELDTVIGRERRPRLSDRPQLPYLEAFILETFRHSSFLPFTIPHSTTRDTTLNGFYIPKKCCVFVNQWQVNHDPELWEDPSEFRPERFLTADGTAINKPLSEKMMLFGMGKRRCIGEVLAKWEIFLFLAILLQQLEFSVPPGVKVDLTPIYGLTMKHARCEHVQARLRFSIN
Chain of Glucocorticoid receptor (Homo sapiens) (P04150 whole entry, looked up, the tested form may be a part): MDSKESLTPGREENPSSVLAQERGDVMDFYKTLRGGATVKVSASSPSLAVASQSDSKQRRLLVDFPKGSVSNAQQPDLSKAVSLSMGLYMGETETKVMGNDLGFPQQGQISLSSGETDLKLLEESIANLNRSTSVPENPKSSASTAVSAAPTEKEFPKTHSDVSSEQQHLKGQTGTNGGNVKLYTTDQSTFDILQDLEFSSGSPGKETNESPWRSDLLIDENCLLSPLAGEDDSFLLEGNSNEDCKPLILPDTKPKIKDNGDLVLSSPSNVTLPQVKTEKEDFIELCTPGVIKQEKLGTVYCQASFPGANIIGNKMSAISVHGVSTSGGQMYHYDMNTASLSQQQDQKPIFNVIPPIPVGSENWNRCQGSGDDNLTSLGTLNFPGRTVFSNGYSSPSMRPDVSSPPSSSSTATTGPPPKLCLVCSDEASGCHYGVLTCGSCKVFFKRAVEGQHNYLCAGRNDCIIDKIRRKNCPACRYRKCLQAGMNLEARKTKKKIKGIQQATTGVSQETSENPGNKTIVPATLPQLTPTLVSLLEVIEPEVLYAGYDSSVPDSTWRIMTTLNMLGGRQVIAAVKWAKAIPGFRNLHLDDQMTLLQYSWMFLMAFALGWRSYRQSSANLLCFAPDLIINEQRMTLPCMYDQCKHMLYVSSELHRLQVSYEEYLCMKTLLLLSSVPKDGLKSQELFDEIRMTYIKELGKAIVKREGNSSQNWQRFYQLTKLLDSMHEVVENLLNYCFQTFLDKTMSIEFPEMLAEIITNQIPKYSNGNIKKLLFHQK
Chain of Luciferin 4-monooxygenase (Photinus pyralis) (P08659 whole entry, looked up): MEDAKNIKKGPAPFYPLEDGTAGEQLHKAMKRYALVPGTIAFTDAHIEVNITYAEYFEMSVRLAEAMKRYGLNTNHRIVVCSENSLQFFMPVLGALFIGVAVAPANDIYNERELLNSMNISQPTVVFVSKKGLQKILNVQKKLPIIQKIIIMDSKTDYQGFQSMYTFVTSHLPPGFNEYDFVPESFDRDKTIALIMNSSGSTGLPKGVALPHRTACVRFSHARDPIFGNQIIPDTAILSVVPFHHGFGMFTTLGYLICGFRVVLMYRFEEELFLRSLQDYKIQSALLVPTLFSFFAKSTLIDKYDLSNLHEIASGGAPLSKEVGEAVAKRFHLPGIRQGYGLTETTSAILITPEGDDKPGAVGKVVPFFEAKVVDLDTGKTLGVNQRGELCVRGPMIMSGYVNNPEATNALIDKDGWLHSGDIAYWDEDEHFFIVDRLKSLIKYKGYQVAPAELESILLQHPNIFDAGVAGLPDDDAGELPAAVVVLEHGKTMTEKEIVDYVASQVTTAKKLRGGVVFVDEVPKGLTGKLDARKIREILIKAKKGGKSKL

CC[C@H](CO)NCCN[C@@H](CC)CO
inactive: outcome [1] | Potency [2] | activity change, negative = inhibition [3] -11.9% | outcome [4] | Potency [5] | outcome [6] | activity change, negative = inhibition ([7]; at 25.7 µM (top of the series)) -0.966% | Potency [8] | Potency [9] | activity, negative = inhibition ([10]; parasite line A) -3.07% | activity, negative = inhibition ([10]; parasite line B) 5.7% | Potency (C2A) | Potency (CP217) | Potency (CP238) | Potency (CP250) | Potency (CP256) | Potency (FAB9) | Potency (JCK) | Potency (SC27B)
4.52%: max response [7, 14]
4.79%: max response [7, 13]

NC(=O)c1cc[n+](CC2=C(C(=O)[O-])N3C(=O)[C@@H](NC(=O)Cc4cccs4)[C@@H]3SC2)cc1
-16.9%: max response [7, 14]
-15%: max response [7, 13]
inactive: outcome [1] | Potency [2] | activity change, negative = inhibition [3] -11% | outcome [4] | Potency [5] | outcome [6] | activity change, negative = inhibition ([7]; at 25.7 µM (top of the series)) -1.16% | Potency [9] | activity, negative = inhibition ([10]; parasite line A) -3.3% | activity, negative = inhibition ([10]; parasite line B) 1.86% | Potency (C2A) | Potency (CP217) | Potency (CP238) | Potency (CP250) | Potency (CP256) | Potency (FAB9) | Potency (JCK) | Potency (SC27B)

Nc1c2ccccc2nc2c(O)cccc12
-4.58%: max response [7, 13]
active: Potency [2] 6.31 µM
-4.09%: max response [7, 14]
inactive: outcome [1] | activity change, negative = inhibition [3] -1.27% | outcome [4] | Potency [11] > 20.6 µM | Potency [12] > 20.6 µM | outcome [6] | activity change, negative = inhibition ([7]; at 25.7 µM (top of the series)) -0.346% | Potency [8]

N#Cc1cccc(-c2cncnc2-n2ccnc2)c1
16.1%: max response [7, 13]
24.6%: max response [7, 14]
inactive: outcome [1] | activity change, negative = inhibition [3] -7.66% [at 7.69 µM] | outcome [4] | Potency [12] > 46 µM | Potency [5] | outcome [6] | activity change, negative = inhibition ([7]; at 57.5 µM (top of the series)) 8.24% | Potency [8]
active: Potency [2] 15.8 µM

Cc1ccc(S(=O)(=O)NC(=O)NN2C[C@H]3CCC[C@@H]3C2)cc1
5.52%: max response [7, 13]
inactive: outcome [1] | Potency [2] | activity change, negative = inhibition [3] -2% | outcome [4] | Potency [5] | outcome [6] | activity change, negative = inhibition ([7]; at 25.7 µM (top of the series)) 2.69% | Potency [9] | activity, negative = inhibition ([10]; parasite line A) -0.0473% | activity, negative = inhibition ([10]; parasite line B) 12.1% | Potency (C2A) | Potency (CP217) | Potency (CP238) | Potency (CP250) | Potency (CP256) | Potency (FAB9) | Potency (JCK) | Potency (SC27B)
8.97%: max response [7, 14]

Cc1ccccc1N1C(=O)c2cc(S(N)(=O)=O)c(Cl)cc2N[C@H]1C
-3.14%: max response [7, 13]
inactive: outcome [1] | Potency [2] | activity change, negative = inhibition [3] 1.02% | outcome [4] | Potency [11] > 20.6 µM | Potency [12] > 20.6 µM | outcome [6] | activity change, negative = inhibition ([7]; at 25.7 µM (top of the series)) 0.988% | Potency [8]
-3.66%: max response [7, 14]

CC1(C)O[C@H]2C[C@@H]3[C@H]4CCC5=CC(=O)CC[C@@]5(C)[C@]4(F)[C@@H](O)C[C@@]3(C)[C@@]2(C(=O)CCl)O1
-17.1%: max response [7, 14]
-11.4%: max response [7, 13]
active: Potency ([10]; parasite line B) 1.58 µM | Potency (CP217) 2.24 µM | Potency (CP250) 3.98 µM | Potency (CP256) 3.55 µM
inactive: outcome [1] | Potency [2] | activity change, negative = inhibition [3] 17.6% | outcome [4] | Potency [5] | outcome [6] | activity change, negative = inhibition ([7]; at 25.7 µM (top of the series)) -3.97% | Potency [9] | Potency (FAB9)

CO[C@]1(NC(=O)Cc2cccs2)C(=O)N2C(C(=O)O)=C(COC(N)=O)CS[C@H]21
0.943%: max response [7, 14]
-2.6%: max response [7, 13]
inactive: outcome [1] | Potency [2] | activity change, negative = inhibition [3] 3.7% | outcome [4] | Potency [5] | outcome [6] | activity change, negative = inhibition ([7]; at 25.7 µM (top of the series)) 2.57% | Potency [8]

C[C@@H]1O[C@H](O[C@@H]2[C@@H](Oc3cc(O)c4c(c3)O[C@H](c3ccc(O)cc3)CC4=O)O[C@@H](CO)[C@@H](O)[C@H]2O)[C@@H](O)[C@H](O)[C@@H]1O
-4.7%: max response [7, 13]
-6.11%: max response [7, 14]
inactive: outcome [1] | Potency [2] | activity change, negative = inhibition [3] -5.97% | outcome [4] | Potency [11] > 20.6 µM | Potency [12] > 20.6 µM | Potency [5] | outcome [6] | activity change, negative = inhibition ([7]; at 25.7 µM (top of the series)) -1.64% | Potency [8]

CC(=O)OCC(=O)[C@@]1(O)CC[C@@H]2[C@H]3CCC4=CC(=O)CC[C@]4(C)[C@]3(F)[C@@H](O)C[C@@]21C
9.04%: max response [7, 13]
inactive: outcome [1] | Potency [2] | activity change, negative = inhibition [3] -9.54% | outcome [4] | Potency [5] | outcome [6] | activity change, negative = inhibition ([7]; at 25.7 µM (top of the series)) 0.165% | Potency [8]
9.02%: max response [7, 14]

CC(=O)N(C[C@@H](O)CO)c1c(I)c(C(=O)NC[C@@H](O)CO)c(I)c(C(=O)NC[C@@H](O)CO)c1I
-16.6%: max response [7, 13]
-19.4%: max response [7, 14]
inactive: outcome [1] | Potency [2] | activity change, negative = inhibition [3] -8.29% | outcome [4] | Potency [5] | outcome [6] | activity change, negative = inhibition ([7]; at 25.7 µM (top of the series)) -2.6% | Potency [8]

CC(=O)[C@H]1CC[C@@H]2[C@H]3CC=C4C[C@@H](O)CC[C@]4(C)[C@H]3CC[C@]12C
-15.2%: max response [7, 14]
-11.5%: max response [7, 13]
inactive: outcome [1] | Potency [2] | activity change, negative = inhibition [3] 3.47% | outcome [4] | Potency [5] | outcome [6] | activity change, negative = inhibition ([7]; at 25.7 µM (top of the series)) -2.95% | Potency [8]

COc1cc2c(cc1OC)-c1cc3ccc(OC)c(OC)c3c[n+]1CC2
-8.72%: max response [7, 13]
-7.96%: max response [7, 14]
inactive: outcome [1] | Potency [2] | activity change, negative = inhibition [3] -18.1% | outcome [4] | Potency [11] > 20.6 µM | Potency [12] > 20.6 µM | Potency [5] | outcome [6] | activity change, negative = inhibition ([7]; at 25.7 µM (top of the series)) 1.8% | Potency [8]

C[C@@H]1C[C@@H]2[C@H]3CCC4=CC(=O)C=C[C@]4(C)[C@]3(F)[C@@H](O)C[C@]2(C)[C@@]1(O)C(=O)CO
2.12%: max response [7, 13]
inactive: outcome [1] | Potency [2] | activity change, negative = inhibition [3] -9.85% | outcome [4] | outcome [6] | activity change, negative = inhibition ([7]; at 25.7 µM (top of the series)) -3.53% | Potency [8]
-8.18%: max response [7, 14]
